Sampled rows, rich in hits. Any-hit rate of the full collection: about 19%.
MCF10A rerep = induces DNA re-replication in MCF 10a normal breast cells; MCF 10A DNA re-replication, Hoechst nuclear intensity, 48 h; Potency, µM (titrated, usually from 46.1 µM), inactives show at the top dose activity, positive = re-replication, hits mostly activators; hit rate 2.9% among 350,000; AID 624296; also: potency is read from the fitted curve at half-maximal effect; % of control where 0% means no effect; nearly all actives have a fitted effect of over 50% in size
TDP1 cell noCPT = qHTS for Inhibitors of human tyrosyl-DNA phosphodiesterase 1 (TDP1): qHTS in cells in absence of CPT; hit rate 15% among 420,000; Potency, µM (highest dose often 46.2 µM), without a hit: at the highest dose activity change, negative = growth inhibition, actives largely listed as inhibitors; DT40 Tdp1-/- hTDP1 cells, no CPT, ATP luminescence, 48 h; also: potency is read from the fitted curve at half-maximal effect; % is scaled to controls: 0 for no effect and ±100 for the full control effect; nearly all actives have a fitted effect of over 55% in size
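Camptothecin absent (DMSO only). Human TDP1-complemented DT40 knockout cells, 400 cells/well, 37 °C for minimum 48 hr; ATP measured via CellTiter-Glo, 30 min dark incubation, luminescence.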
DT40 TDP1 CPT = growth inhibition of DT40 Tdp1-/-;hTDP1 cells with camptothecin (screen for TDP1 inhibitors); chicken DT40 Tdp1-/-;hTDP1 cells + 20 nM CPT, ATP luminescence, 48 h; Potency, µM (highest dose often 46.2 µM), inactives show at the highest dose activity change, negative = growth inhibition, actives largely listed as inhibitors; hit rate 12% among 420,000; also: potency is read from the fitted curve at half-maximal effect; % is scaled to controls: 0 for no effect and ±100 for the full control effect; nearly all actives have a fitted effect of over 55% in size
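Chicken DT40 Tdp1-/- cells complemented with human TDP1, 400 cells/well, exposed to compounds plus 20 nM camptothecin for at least 48 h at 37 C; viability read as ATP content by CellTiter-Glo luminescence.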
BCR signal inh = blocks chronic active B-cell receptor signaling; hit rate 0.05% among 340,000; ABC-DLBCL IkBa-CBG/CBR reporter, luminescence ratio, 4 h; Potency, µM (highest dose often 46.1 µM), for the others: top-dose activity change, negative = inhibition, actives largely listed as inhibitors; active = well fitted inhibition curve with a large enough effect in the signal ratio, with a control signal flat, not every such curve was filed as active; inconclusive = small, poorly fitted or top-dose-only effect, or effect the other way, or a change in a side signal; the % refers to the signal ratio;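 also: potency is read from the fitted curve at half-maximal effect; plate controls were basal doxycycline-induced cells for no effect and cells given 10 µM MG132 for full effect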
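Compounds up to 46 uM were incubated four hours with TMD8 cells whose green CBG68 luciferase is fused to IkappaBalpha; red CBR luminescence normalised the signal, and concentration-effect curves were fitted to fusion, red and ratio data.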
IL-1B inflam inh = blocks inflammasome-driven IL-1 beta release; activity change, % at 57.5 µM; hit rate 4.7% among 360,000; THP-1 LPS/ATP IL-1B secretion, AlphaLISA, 16 h; hits give low values; in the data active = activity change below about -50%; inconclusive = mostly about -30% to -49%; also: % is scaled to controls: 0 for no effect and ±100 for the full control effect
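Secreted IL-1B measured by AlphaLISA bead assay after 16 h compound exposure of THP-1 cells; compounds (final up to 57.5 uM) added 1 h before LPS (250 ng/mL) and ATP (1.25 mM) stimulation; lower signal means less secretion.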
SW480 rerep = inducers of DNA re-replication in SW480 colon cancer cells. SW480 DNA re-replication, Hoechst DNA content imaging, 48 h. Potency, µM (titrated, usually from 46.1 µM), for the others: at the highest dose re-replication activation, hits mostly activators. hit rate 1.8% among 340,000; also: potency is read from the fitted curve at half-maximal effect; % of control where 0% means no effect; nearly all actives have a fitted effect of over 55% in size
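Hoechst fluorescence of nuclei (405 nm excitation, 500-530 nm emission) measured by plate-scanning imager after 48 hr compound exposure at 37 C; re-replication scored as increased number of nuclei with elevated intensity.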
* = called active by the depositor; i = inactive; u = inconclusive; x = not tested or not shown; [ ] = another dose, or the depositor's remark. Unless noted, calls follow the shape of the dose curve; as a rule, active = well fitted curve in the direction sought with a large enough effect; inconclusive = small, poorly fitted or top-dose-only effect, or another doubt; inactive = no such curve, though single readings can be large; an effect the other way counts as inactive or inconclusive.

SMILES	MCF10A rerep	TDP1 cell noCPT	DT40 TDP1 CPT	BCR signal inh	IL-1B inflam inh	SW480 rerep
Cc1nn(Cc2ccc(Cl)cc2Cl)c(C)c1NC(=O)c1sc2ccccc2c1Cl	9%	-28%	-26%	-2%	-3	-3%
CC1Cc2ccccc2N1C(=O)CSc1nc2c(c(=O)n(C)c(=O)n2C)n1Cc1ccccc1 (centres undefined)	-1%	21µM*	23µM*	0%	-14	2%
O=C(Nc1ccccc1C(=O)N1CCN(Cc2ccccc2)CC1)c1ccccc1	-20%	-10%	4%	0%	i	-2%
COc1ccnc(CS(=O)c2nc3ccc(OC(F)F)cc3[nH]2)c1OC (centres undefined)	11%	u	u	x	x	1%
COc1cccc(OC)c1C(=O)NC1C(=O)N2C1SC(C)(C)C2C(=O)O (centres undefined)	-3%	x	x	x	x	-6%
CC(C)(O)C#Cc1ccc(C(=O)Nc2ccc3c(c2)OCO3)s1	9%	-15%	u	-4%	-52*	4%
COc1ccc(NC(=O)c2cccnc2Nc2ccc(OC)cc2)cc1	11%	u	16µM*	-1%	-23	-1%
O=S(=O)(Nc1cc(Cl)cc(Cl)c1)N1CCOCC1	6%	-13%	-2%	-1%	0	2%
O=C1c2ccccc2C(=O)N1CCCCc1cn(C[C@H]2CC[C@@H]([C@@H]3CC[C@H](Cn4cc(CCCCN5C(=O)c6ccccc6C5=O)nn4)O3)O2)nn1	u	16µM*	16µM*	-7%	-7	-2%
O=C(CCC(=O)Nc1ccc(Br)cc1)N/N=C/c1ccccc1O	16%	6.5µM*	u	u	144	u
Fc1ccc(CNCc2ccccc2Cl)cc1	-4%	-1%	-20%	4%	-14	0%
COc1ccc(NC(=O)CN2C(=O)CCc3cc(S(=O)(=O)N4CCOCC4)ccc32)c(OC)c1	x	-4%	3%	x	x	x
O=C(Nc1ccc(Br)cn1)c1ccc(Br)s1	18µM*	26µM*	u	u	17	8.2µM*
COc1ccc(NC(=O)c2ccc(NC(=O)c3ccco3)cc2)c(OC)c1	-1%	u	u	-1%	-50*	-17%
COc1ccc(-c2csc(NC(=O)c3ccccc3Br)c2C(=O)O)cc1	12%	1%	2%	6%	1	-1%
Cc1ccc(S(=O)(=O)Nc2ccc3c(c2)C(=O)NC3=O)cc1[N+](=O)[O-]	1%	-10%	-10%	-1%	15	-3%
COc1ccnc(N2CCN(c3cccc(C(F)(F)F)c3)CC2)c1C#N	21µM*	-16%	6%	0%	-1	u
Cc1ccc(CSc2nnc(SCC(=O)N/N=C/c3c[nH]c4ccccc34)s2)cc1	13µM*	u	u	1%	30	u
CC(OC(=O)c1ccccc1Br)C(=O)Nc1nc(-c2cccc([N+](=O)[O-])c2)cs1 (centres undefined)	10%	u	u	u	-23	-4%
O=C(Nc1nc(-c2ccc([N+](=O)[O-])cc2)cs1)C1=COCCO1	x	9.2µM*	-25%	x	-8	x
CC(C)(C)CC(C)(C)NC(=O)Nc1cccc([N+](=O)[O-])c1	u	16µM*	u	2%	-21	8%
Cc1cc(NC(=O)C(C)SCC(=O)N(C)Cc2ccccc2F)no1 (centres undefined)	u	12%	-5%	-1%	0	13%
COc1ccccc1NC(=O)c1ccc(NC(=O)c2ccco2)cc1	11%	16µM*	u	-7%	-75*	16%
O=[N+]([O-])c1cccc(/C=N/Nc2nnc(-c3ccccc3)c(-c3ccccc3)n2)c1	2%	9.2µM*	9.2µM*	-1%	19	0%
Cc1cc(Cl)ccc1NC(=O)CCn1nc(C)c2c(C)n(-c3ccccc3)nc2c1=O	x	-23%	u	x	x	x
SMILES	MCF10A rerep	TDP1 cell noCPT	DT40 TDP1 CPT	BCR signal inh	IL-1B inflam inh	SW480 rerep
O=C(NC1CCCCC1)N1CCN(C(c2ccccc2)c2ccccc2)CC1	-1%	16µM*	10µM*	u	-15	-2%
CS(=O)(=O)N1CCC(Oc2cccc(C(=O)NCCCC3CCCC3)c2)CC1	7%	21µM*	u	x	u	-7%
C=C(C)COc1ccc2oc(C)c(C(=O)OCCOC)c2c1	6%	-17%	-6%	11%	5	-9%
O=C(NC1CCCCC1)C(c1ccc(C(F)(F)F)cc1)n1c(=O)c(-c2ccccc2)nc2ccccc21 (centres undefined)	x	13µM*	u	x	27	x
CN1CCc2cc3c(c4c2[C@H]1[C@H](O)c1ccccc1-4)OCO3	-27%	u	18µM*	5%	-62*	-11%[9.22 µM]
COc1ccc(CN2C(=O)N(c3ccc(OC)cc3)C(=O)C2CC(=O)Nc2ccccc2)cc1 (centres undefined)	14%	u	-14%	-1%	-4	2%
O=C(COC(=O)c1cc2ccccc2o1)NCc1ccco1	1%	-3%	0%	5%	4	-7%
COC(=O)c1[nH]c2c(c1C)C(=O)CC(c1ccc(OC)cc1)C2 (centres undefined)	-1%	u	-10%	0%	32	-12%
Cc1ccc2[nH]cc(CCNC(=O)CN3C(=O)c4ccccc4C3=O)c2c1	-4%	18%	-1%	7%	23	-9%
CCn1c(SCc2nc(-c3ccccc3)no2)nnc1-c1cccs1	8%	-26%	u	15%	13	-1%
O=C(CCl)NCCN1C(=O)S/C(=C\c2cccnc2)C1=O	u	u	u	-8%	-70*	u
CC1(C(=O)NC2CCN(Cc3ccccc3)CC2)CCN1Cc1cc2ccccc2o1 (centres undefined)	x	-85%	u	x	-12	x
O=C(CCc1nc2ccccc2c(=O)[nH]1)NCCN1C(=O)S/C(=C\c2ccc(OC(F)F)cc2)C1=O	8%	18µM*	u	x	8	-2%
N=c1oc2ccc3ccccc3c2cc1-c1nc(-c2ccccc2)cs1	u	u	u	-7%	22	-15%
Cc1ccc(CNc2ccc3cc(S(=O)(=O)N4CCCCC4)ccc3n2)cc1	x	10µM*	10µM*	x	x	x
COc1ccc(OC)c(C=NNC(=O)NN=Cc2cc(OC)ccc2OC)c1	x	26µM*	u	x	-11	x
Cn1c(SCCOc2ccccc2F)nc2ccccc2c1=O	u	16µM*	18µM*	22%	10	5%
COc1ccc2c(c1)OCC(Cc1ccc(OC)c(OC)c1)C2O (centres undefined)	x	u	0%	x	x	x
COC(=O)C(CO)NC(=O)C1CCCN1C(=O)CNC(=O)OCc1ccccc1 (centres undefined)	-2%	-1%	4%	7%	19	-16%
Cc1ccc(-n2c(O)c(/C=N/Nc3ccc(S(=O)(=O)N4CCOCC4)cc3[N+](=O)[O-])c3ccccc3c2=O)c(C)c1	u	12µM*	21µM*	u	-65*	u
Cc1cc(C)c2nc(-c3ccccn3)cc(C(=O)NCc3cc(C)n(C)n3)c2c1	-2%	u	-18%	-1%	15	-1%
